Where “and” joins values, the source holds several entries; their conditions need not be identical. Equal entries are not always repeated. Calls of active or inactive are those of the source. Unless noted, the rule behind the calls is not given here.
How the values were obtained:
[1] = system: Wnt5a (protein binding on small-molecule microarray); assay: small molecules binding Wnt5a protein – biophysical, small-molecule microarray, 635/667 nm fluorescence, primary screen (AID 1142); conditions: 635 nm fluorescence, higher = more signal;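 note: fluorescence read at 667 nm with signal to noise per printed feature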
[2] = ATP-based viability of Huh7 replicon cells – cell-based, CellTiter-Glo luminescence, basal, 48 h, cytotoxicity control for HCV replication inhibitor project, primary screen (AID 1143); conditions: higher = more signal, called active from +8 up or from −8 down;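 note: Huh7 hepatoma cells carrying a hepatitis C replication reporter with no stimulus; test concentration not given here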
[3] = Pseudomonas biofilm growth suppression – PAO1 strain, BacTiter-Glo luminescence, LB-PBS, primary screen (AID 1144); conditions: P. aeruginosa PAO1 biofilm, 12 h, higher = more signal
[4] = basal CRE-LacZ reporter activity in PC12 – cell-based, unstimulated, primary screen (AID 1145); conditions: no forskolin, luminescence, 4.5 h, higher = more signal, called active from +8 up or from −8 down
[5] = forskolin-driven CRE-LacZ activity in PC12 – cell-based, CRE-LacZ reporter, forskolin-stimulated, primary screen (AID 1146); conditions: luminescence, 4.5 h, higher = more signal, called active from +8 up or from −8 down;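 note: PC12 cells with 6xCRE LacZ reporter stimulated by forskolin 10 µM; beta-galactosidase reporter signal reflecting CREB driven transcription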
[6] = target: Streptavidin (Streptomyces avidinii) (UniProt P22629); assay: compounds binding control protein streptavidin – biophysical, small-molecule microarray, 635/667 nm fluorescence, artefact control for SMM compound annotation, primary screen (AID 1147); conditions: higher = more signal;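 note: signal reflects streptavidin binding to arrayed compounds as a control protein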
Chain of Streptavidin (Streptomyces avidinii) (P22629 whole entry, looked up): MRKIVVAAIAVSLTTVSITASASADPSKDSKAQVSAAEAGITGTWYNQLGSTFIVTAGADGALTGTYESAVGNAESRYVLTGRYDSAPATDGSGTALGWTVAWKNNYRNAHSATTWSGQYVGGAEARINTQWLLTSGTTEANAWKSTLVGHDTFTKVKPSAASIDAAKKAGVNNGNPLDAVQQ

[7] = probe aInhba binding on compound microarray – biochemical, small-molecule microarray, 635/667 nm fluorescence, primary screen (AID 1148); conditions: higher = more signal;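 note: score merges 667nm spot fluorescence with signal-to-noise for antibody binding to printed compounds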
Torsin-1A (Homo sapiens) [8] = target: Torsin-1A (Homo sapiens) (UniProt O14656); assay: TOR1A wild-type binding on microarray – cell lysate, small-molecule microarray, lysate, 635/667 nm, primary screen (AID 1149); conditions: COS7 hTOR1A-WT lysate, 635 nm fluorescence, higher = more signal
Chain of Torsin-1A (Homo sapiens) (O14656 whole entry, looked up): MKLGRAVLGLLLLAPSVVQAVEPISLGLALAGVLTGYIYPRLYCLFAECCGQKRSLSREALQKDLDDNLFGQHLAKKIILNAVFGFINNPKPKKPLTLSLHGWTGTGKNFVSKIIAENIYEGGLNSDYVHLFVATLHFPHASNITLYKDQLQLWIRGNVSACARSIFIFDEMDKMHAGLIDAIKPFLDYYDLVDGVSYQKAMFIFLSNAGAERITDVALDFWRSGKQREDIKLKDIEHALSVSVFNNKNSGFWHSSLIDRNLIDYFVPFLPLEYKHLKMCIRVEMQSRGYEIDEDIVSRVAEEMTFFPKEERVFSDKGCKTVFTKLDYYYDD

Torsin-1A (Homo sapiens) [9] = target: Torsin-1A (Homo sapiens) (UniProt O14656); assay: torsin A mutant lysate binding on microarrays – cell lysate, small-molecule microarray, COS7 lysate, 635/667 nm fluorescence, primary screen (AID 1150); conditions: COS7 hTOR1A mutant lysate, 635 nm fluorescence, higher = more signal;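 note: score pools 667 nm emission and signal to noise measuring lysate protein binding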
[10] = system: Sonic hedgehog protein (Shh); assay: Sonic hedgehog microarray binding compounds – biochemical, small-molecule microarray, 635/667 nm fluorescence, primary screen (AID 1151); conditions: 635 nm fluorescence, higher = more signal;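 note: Shh protein binding to compounds spotted on small-molecule microarray slides; score combines spot fluorescence intensity with signal-to-noise across triplicate slides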
[11] = optical density shifts of acrAB sulA E. coli – strain DRC41, OD650, 48 h, E. coli filamentation inducer project, primary screen (AID 1152); conditions: higher = more signal, called active from +8 up or from −8 down;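 note: E. coli MC1000 strain DRC41 lacking acrAB efflux pump and sulA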
[12] = probe aLefty1 binding on compound microarray – biochemical, small-molecule microarray, 635/667 nm fluorescence, primary screen (AID 1153); conditions: higher = more signal;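 note: score merges spot fluorescence with signal-to-noise ratio from the scanned slide images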
[13] = plasmodial surface anion channel blockers, osmotic lysis – cell-based, P. falciparum Indochina, OD700, 1 h, primary screen (AID 1154); conditions: P. falciparum Indochina infected RBC osmotic lysis, higher = more signal, called active from +8 up or from −8 down
[14] = plasmodial surface anion channel blockers, osmotic lysis – cell-based, P. falciparum Indochina, OD700, 2 h, primary screen (AID 1155);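 note: lysis reports solute entry through the parasite surface anion channel PSAC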; conditions: P. falciparum Indochina infected erythrocytes, higher = more signal, called active from +8 up or from −8 down
[15] = changes in parasitized red cell lysis, either direction – P. falciparum Indochina, OD700, 3 h, PSAC antagonist project, primary screen (AID 1156); conditions: P. falciparum-infected erythrocytes, osmotic lysis, higher = more signal, called active from +8 up or from −8 down
[16] = plasmodial surface anion channel blockers, osmotic lysis – cell-based, P. falciparum Indochina, OD700, 18 h, primary screen (AID 1157); conditions: P. falciparum Indochina infected erythrocytes, osmotic lysis OD700, 18 h; higher = more signal, called active from +8 up or from −8 down
[17] = S6 kinase pathway phospho-S6 level changes – cell-based, A549, cytoblot, luminescence, serum-stimulated, primary screen (AID 1158); conditions: 5 h, higher = more signal;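 note: serum-stimulated A549 lung adenocarcinoma cells; signal is phosphorylated S6 detected by cytoblot immunostaining with HRP secondary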
[18] = target: NADPH oxidase 2 (Homo sapiens) (UniProt P04839); assay: compounds shifting NOX2 Amplex Red fluorescence – cell-based, HEK293-NOX2, PMA-stimulated, NOX inhibitor project, primary screen (AID 1159); conditions: 45 min, higher = more signal, called active from +8 up or from −8 down; note: test concentration not given here
Chain of NADPH oxidase 2 (Homo sapiens) (P04839 whole entry, looked up): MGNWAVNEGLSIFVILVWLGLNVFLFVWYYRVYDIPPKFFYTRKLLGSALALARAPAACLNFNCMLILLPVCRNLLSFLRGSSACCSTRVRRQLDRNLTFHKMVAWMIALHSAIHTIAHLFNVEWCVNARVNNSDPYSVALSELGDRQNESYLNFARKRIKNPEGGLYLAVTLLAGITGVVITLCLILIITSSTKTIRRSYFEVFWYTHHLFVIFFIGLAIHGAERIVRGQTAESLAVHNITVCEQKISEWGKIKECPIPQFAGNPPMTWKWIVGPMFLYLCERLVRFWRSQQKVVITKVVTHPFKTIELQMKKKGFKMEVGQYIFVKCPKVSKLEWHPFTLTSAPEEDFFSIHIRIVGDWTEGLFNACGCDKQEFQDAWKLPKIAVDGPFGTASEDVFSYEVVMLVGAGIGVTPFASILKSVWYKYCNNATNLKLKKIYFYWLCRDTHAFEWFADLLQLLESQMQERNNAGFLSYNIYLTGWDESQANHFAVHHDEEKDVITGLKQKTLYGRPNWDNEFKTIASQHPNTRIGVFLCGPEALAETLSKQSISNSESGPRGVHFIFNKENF

[19] = target: NADPH oxidase 4 (Homo sapiens) (UniProt Q9NPH5); assay: compounds shifting NOX4 Amplex Red fluorescence – cell-based, HEK293-NOX4, tetracycline-induced, NOX inhibitor project, primary screen (AID 1160); conditions: HEK293-NOX4, Amplex Red H2O2 fluorescence, 45 min; higher = more signal, called active from +8 up or from −8 down
Chain of NADPH oxidase 4 (Homo sapiens) (Q9NPH5 whole entry, looked up): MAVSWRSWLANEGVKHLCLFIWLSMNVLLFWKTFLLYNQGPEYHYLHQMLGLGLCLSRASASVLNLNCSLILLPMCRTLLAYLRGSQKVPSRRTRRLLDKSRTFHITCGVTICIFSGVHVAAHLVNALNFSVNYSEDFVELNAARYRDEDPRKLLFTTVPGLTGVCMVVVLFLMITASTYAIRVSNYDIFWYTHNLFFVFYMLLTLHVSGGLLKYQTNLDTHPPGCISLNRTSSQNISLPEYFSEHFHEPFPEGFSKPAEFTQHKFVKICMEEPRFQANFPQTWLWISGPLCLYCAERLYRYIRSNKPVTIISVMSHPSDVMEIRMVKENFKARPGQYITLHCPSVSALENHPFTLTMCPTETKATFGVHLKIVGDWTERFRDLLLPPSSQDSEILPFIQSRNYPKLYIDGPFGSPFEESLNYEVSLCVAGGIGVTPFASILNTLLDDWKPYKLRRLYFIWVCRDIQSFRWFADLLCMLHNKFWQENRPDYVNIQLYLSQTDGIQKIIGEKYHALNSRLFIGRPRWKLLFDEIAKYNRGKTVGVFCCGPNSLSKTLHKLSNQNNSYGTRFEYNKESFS

[20] = target: NADPH oxidase 5 (Homo sapiens) (UniProt Q96PH1); assay: compounds shifting NOX5 Amplex Red fluorescence – cell-based, HEK293-NOX5, NOX inhibitor project, primary screen (AID 1161); conditions: HEK293-NOX5, ionomycin, 45 min, higher = more signal
Chain of NADPH oxidase 5 (Homo sapiens) (Q96PH1 whole entry, looked up): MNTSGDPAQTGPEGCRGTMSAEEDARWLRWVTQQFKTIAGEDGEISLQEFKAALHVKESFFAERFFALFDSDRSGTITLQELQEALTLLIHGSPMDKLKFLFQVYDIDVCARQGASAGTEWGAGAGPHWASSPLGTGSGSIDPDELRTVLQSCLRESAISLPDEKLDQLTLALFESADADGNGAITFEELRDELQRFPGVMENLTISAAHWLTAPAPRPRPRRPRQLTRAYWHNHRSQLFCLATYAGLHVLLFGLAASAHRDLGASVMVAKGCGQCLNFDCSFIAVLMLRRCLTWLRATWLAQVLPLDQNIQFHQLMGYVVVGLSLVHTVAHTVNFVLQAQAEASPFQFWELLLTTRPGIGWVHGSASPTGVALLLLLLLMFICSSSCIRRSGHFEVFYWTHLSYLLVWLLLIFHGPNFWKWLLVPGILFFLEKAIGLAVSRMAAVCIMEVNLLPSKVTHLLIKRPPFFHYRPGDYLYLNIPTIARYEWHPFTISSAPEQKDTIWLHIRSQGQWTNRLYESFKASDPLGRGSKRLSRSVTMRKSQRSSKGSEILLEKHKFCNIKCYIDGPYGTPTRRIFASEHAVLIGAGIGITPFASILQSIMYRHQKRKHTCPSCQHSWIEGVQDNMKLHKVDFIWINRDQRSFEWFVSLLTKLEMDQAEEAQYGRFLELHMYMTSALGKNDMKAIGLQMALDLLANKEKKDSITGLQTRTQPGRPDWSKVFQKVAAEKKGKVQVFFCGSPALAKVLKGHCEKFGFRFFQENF

SMILES	composite z-score [1]	z-score [2]	z-score [3]	z-score [4]	z-score [5]	composite z-score [6]	composite z-score [7]	composite z-score (Torsin-1A (Homo sapiens) [8])	composite z-score (Torsin-1A (Homo sapiens) [9])	composite z-score [10]	z-score [11]	composite z-score [12]	z-score [13]	z-score [14]	z-score [15]	z-score [16]	z-score [17]	z-score [18]	z-score [19]	z-score [20]
CO[C@H]1COC(=O)CC=C[C@@H](C)COC(=O)[C@@H](OCc2ccccc2)C=C[C@@H]1C	-0.134	-0.356 (inactive)	0.106 (inactive)	0.79 (inactive)	-0.471 (inactive)	0.999	-0.3	2.35	2.28	1.96	1.08 (inactive)	-0.334	1 (inactive)	-0.104 (inactive)	0.362 (inactive)	-0.0412 (inactive)	0.21	0.46 (inactive)	1.19 (inactive)	0.308
COc1ccc(O[C@H]2C=C[C@@H](c3ccccc3)O[C@@H]2COC(=O)CCC(C)=NO[C@H](C)c2cn([C@H](CO)Cc3ccccc3)nn2)cc1	0.205 and -0.274	-1.93 (inactive) and -1.7 (inactive)	0.916 (inactive) and 1.05 (inactive)	2.66 (inactive) and 1.53 (inactive)	1.83 (inactive) and 0.775 (inactive)	0.379 and 2.03	0.344 and 0.104	0.362 and 0.702	0.127 and 0.463	0.372 and 1.69	0.756 (inactive) and 0.0906 (inactive)	0.273 and -0.553	14.1 (active) and 13.6 (active)	1.6 (inactive) and 2.16 (inactive)	2.07 (inactive) and 1.09 (inactive)	0.711 (inactive) and 0.907 (inactive)	-0.112 and -0.835	-2.32 (inactive) and -2.14 (inactive)	0.0167 (inactive) and -2.56 (inactive)	-1.63 and -3.66
C=C[C@@H](OC)[C@H](O)c1ccc(O)c(F)c1	-0.843 and -0.24	0.558 (inactive) and -0.495 (inactive)	-0.776 (inactive) and 0.181 (inactive)	0.572 (inactive) and 0.427 (inactive)	-0.881 (inactive) and -0.122 (inactive)	-1.35 and -1.17	-0.314 and -0.154	-1.65 and -0.846	-2.28 and -0.978	-0.644 and 0.0436	0.0737 (inactive) and 1.88 (inactive)	-0.284 and -0.196	0.268 (inactive) and -0.347 (inactive)	-0.132 (inactive) and -0.266 (inactive)	-0.387 (inactive) and -0.924 (inactive)	0.426 (inactive) and -1.02 (inactive)	-0.422 and 1.68	0.203 (inactive) and -0.689 (inactive)	-1.69 (inactive) and -0.842 (inactive)	-1.64 and -1.95
COC(=O)C1=C(C)N(Cc2ccccc2)[C@]23O[C@](C(=O)OC)(C(=O)N2[C@@H]1c1ccccc1)[C@H]1CCCC(=O)[C@H]13	0.04 and -0.0686	-3.29 (inactive) and -2.24 (inactive)	-0.375 (inactive) and -1.01 (inactive)	0.563 (inactive) and 2.64 (inactive)	-0.771 (inactive) and -0.693 (inactive)	0.3	0.114 and -0.018	0.165 and 0.434	0.815 and 0.262	0.396 and 0.436	0.0211 (inactive) and -0.587 (inactive)	-0.0559 and 0.101	1.12 (inactive) and 0.466 (inactive)	0.314 (inactive) and 0.0982 (inactive)	0.0988 (inactive) and 0.882 (inactive)	0.0037 (inactive) and -1.37 (inactive)	-0.0731 and 2.28	-2.97 (inactive) and -0.233 (inactive)	0.743 (inactive) and 0.178 (inactive)	0.244 and -0.624
C=CC[C@H](O)c1ccc(OCCO)cc1	-0.0223 and -0.614	-1.36 (inactive) and -0.878 (inactive)	-0.809 (inactive) and -0.0923 (inactive)	-0.925 (inactive) and 0.18 (inactive)	-0.506 (inactive) and -0.0908 (inactive)	-0.893 and -1.41	-0.0371 and -0.497	-0.646 and -1.69	-0.0897 and -1.66	-0.125 and 0.891	-0.349 (inactive) and -0.895 (inactive)	-0.017 and -0.491	0.965 (inactive) and 1.27 (inactive)	0.396 (inactive) and -0.262 (inactive)	-0.0706 (inactive) and -0.94 (inactive)	0.475 (inactive) and 0.084 (inactive)	0.263 and 0.368	-0.317 (inactive) and -0.425 (inactive)	-0.103 (inactive) and 0.574 (inactive)	0.811 and 0.51
COC(=O)C1=C(C)N(Cc2ccccc2)C2=C(C(C)=O)C[C@@](O)(C(=O)OC)C(=O)N2[C@@H]1c1ccccc1	0.491 and 0.0879	-0.451 (inactive) and -1.18 (inactive)	-2.16 (inactive)	3.35 (inactive) and 4.53 (inactive)	-0.711 (inactive) and -0.239 (inactive)	-0.192 and -0.271	0.0212 and -0.0136	1.39 and 0.336	1.69 and -0.0069	1.74 and 0.806	0.125 (inactive) and -0.635 (inactive)	-0.147 and 0.0732	0.0793 (inactive) and -0.0501 (inactive)	-1.13 (inactive) and -0.742 (inactive)	0.0531 (inactive) and -0.0986 (inactive)	-1.62 (inactive) and -0.838 (inactive)	0.268 and 2.46	0.627 (inactive) and 0.462 (inactive)	0.993 (inactive) and 0.524 (inactive)	1 and 1.04
